Reference: PubChem BioAssay (NCI)
About 83,000 compounds went through this panel and 20% of them were active in at least one assay; those are over-represented in the sample as a whole.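 Single-dose data. Exposure time 48 hours. Values below 10 considered active.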 Unmarked numbers belong to inactive results. Active and inactive are the calls of the source.

Assays:
Assay in all cases: NCI-60 one-dose screen, 48 h (100 = growth as untreated, 0 = no growth, -100 = all killed)
Details in all cases: 10 µM unless noted
NCI-H23 lung = tested on: NCI-H23 lung
NCI-H226 lung = tested on: NCI-H226 lung
NCI-H322M lung = tested on: NCI-H322M lung
HOP-62 NSCLC = tested on: HOP-62 NSCLC
NCI-H460 lung = tested on: NCI-H460 lung
HOP-92 NSCLC = tested on: HOP-92 NSCLC
NCI-H522 lung = tested on: NCI-H522 lung
A549/ATCC NSCLC = tested on: A549/ATCC NSCLC
786-0 renal = tested on: 786-0 renal
COLO 205 colon = tested on: COLO 205 colon

Structure (SMILES): COC(=O)[C@]12CC[C@@H](C)[C@H](C)[C@@H]1C1=CC[C@@H]3[C@@]4(C)C[C@@H](OC(C)=O)[C@H](OC(C)=O)[C@@](C)(COC(C)=O)[C@@H]4[C@H](O)C[C@@]3(C)[C@]1(C)CC2
- growth (NCI-H23 lung): 17.5%
- growth (NCI-H226 lung): 2.17% (active)
- growth (NCI-H322M lung): 34.6%
- growth (HOP-62 NSCLC): 15.6%
- growth (NCI-H460 lung): 4.06% (active)
- growth (HOP-92 NSCLC): 31.2%
- growth (NCI-H522 lung): -2.94% (active)
- growth (A549/ATCC NSCLC): 7.91% (active)
- growth (786-0 renal): 15%
- growth (COLO 205 colon): -76% (active)

Structure (SMILES): Nc1c(C(=O)Nc2cccc3ccccc23)sc2nc3c(cc12)CCCC3
- growth (NCI-H23 lung): 23.1%
- growth (NCI-H226 lung): 63.1%
- growth (NCI-H322M lung): 51.7%
- growth (HOP-62 NSCLC): 29.9%
- growth (NCI-H460 lung): 16.4%
- growth (HOP-92 NSCLC): 44%
- growth (NCI-H522 lung): 11.7%
- growth (A549/ATCC NSCLC): 17.8%
- growth (786-0 renal): 34.7%

Structure (SMILES): Cc1ccc(Nc2c(C(N)=O)cnc3ccc(S(=O)(=O)Nc4cc(C)on4)cc23)cc1
- growth (NCI-H23 lung): 95.1%
- growth (NCI-H226 lung): 95%
- growth (NCI-H322M lung): 95.8%
- growth (HOP-62 NSCLC): 89.8%
- growth (NCI-H460 lung): 103%
- growth (HOP-92 NSCLC): 84.1%
- growth (NCI-H522 lung): 92.2%
- growth (A549/ATCC NSCLC): 103%
- growth (786-0 renal): 106%

Structure (SMILES): COc1cc(-c2cc(-c3nc4ccc(F)cc4[nH]3)[nH]n2)cc(OC)c1OC
- growth (NCI-H23 lung): 15.8%
- growth (NCI-H226 lung): -11.1% (active)
- growth (NCI-H322M lung): 48.7%
- growth (HOP-62 NSCLC): 8.23% (active)
- growth (NCI-H460 lung): 33.5%
- growth (HOP-92 NSCLC): 25.8%
- growth (NCI-H522 lung): 9.45% (active)
- growth (A549/ATCC NSCLC): 29%
- growth (786-0 renal): 53.7%
- growth (COLO 205 colon): 20.9%

Structure (SMILES): Cc1cc(N(CCCNc2ccnc3cc(Cl)ccc23)Cc2ccco2)nc(Cl)n1
- growth (NCI-H23 lung): 31.5%
- growth (NCI-H226 lung): 68.1%
- growth (NCI-H322M lung): 76.6%
- growth (HOP-62 NSCLC): 41.6%
- growth (NCI-H460 lung): 57.1%
- growth (HOP-92 NSCLC): 27.1%
- growth (NCI-H522 lung): 59.9%
- growth (A549/ATCC NSCLC): 67%
- growth (786-0 renal): 55.6%

Structure (SMILES): NC(=O)[C@@H]1CC2CCC1C2 (some centres undefined)
- growth (NCI-H23 lung): 113%
- growth (NCI-H226 lung): 103%
- growth (NCI-H322M lung): 110%
- growth (HOP-62 NSCLC): 103%
- growth (NCI-H460 lung): 97.2%
- growth (HOP-92 NSCLC): 71.1%
- growth (NCI-H522 lung): 108%
- growth (A549/ATCC NSCLC): 110%
- growth (786-0 renal): 101%

Structure (SMILES): CN(C)c1ccc(N)c2ccccc12
- growth (NCI-H23 lung): -79.6% (active)
- growth (NCI-H226 lung): 47%
- growth (NCI-H322M lung): 58.7%
- growth (HOP-62 NSCLC): 74.1%
- growth (NCI-H460 lung): 52.5%
- growth (HOP-92 NSCLC): 105%
- growth (NCI-H522 lung): 80.1%
- growth (A549/ATCC NSCLC): 49.5%
- growth (786-0 renal): 87.1%

Structure (SMILES): O=C(NC1=CC(=O)c2ccccc2C1=O)c1ccccc1
- growth (NCI-H23 lung): 18.7%
- growth (NCI-H226 lung): 37.3%
- growth (NCI-H322M lung): 57.9%
- growth (HOP-62 NSCLC): 49.7%
- growth (NCI-H460 lung): 10.2%
- growth (HOP-92 NSCLC): -84.1% (active)
- growth (NCI-H522 lung): -48.8% (active)
- growth (A549/ATCC NSCLC): 23.8%
- growth (786-0 renal): 39.9%

Structure (SMILES): COc1ccc(CCN2C(=O)C(C)(C)SC2=S)cc1OC
- growth (NCI-H23 lung): 101%
- growth (NCI-H226 lung): 105%
- growth (NCI-H322M lung): 103%
- growth (HOP-62 NSCLC): 103%
- growth (NCI-H460 lung): 105%
- growth (HOP-92 NSCLC): 102%
- growth (NCI-H522 lung): 93.8%
- growth (A549/ATCC NSCLC): 101%
- growth (786-0 renal): 102%
- growth (COLO 205 colon): 111%

Structure (SMILES): COC1=C(Br)C(=O)C(OC)=C(Br)C1=O
- growth (NCI-H23 lung): 105%
- growth (NCI-H226 lung): 102%
- growth (NCI-H322M lung): 98.1%
- growth (HOP-62 NSCLC): 111%
- growth (NCI-H460 lung): 106%
- growth (HOP-92 NSCLC): 153%
- growth (NCI-H522 lung): 86.3%
- growth (A549/ATCC NSCLC): 102%
- growth (786-0 renal): 103%

Structure (SMILES): O=C1c2ccccc2C(=Cc2ccccc2)c2ccccc21
- growth (NCI-H23 lung): 2.92% (active)
- growth (NCI-H226 lung): 38.7%
- growth (NCI-H322M lung): 66.8%
- growth (HOP-62 NSCLC): 21.3%
- growth (NCI-H460 lung): -6.75% (active)
- growth (HOP-92 NSCLC): 51.7%
- growth (NCI-H522 lung): -25.4% (active)
- growth (A549/ATCC NSCLC): 19.8%
- growth (786-0 renal): -15.9% (active)

Structure (SMILES): CCN1CCN(C(=O)[C@]23CC[C@@H](C)[C@H](C)[C@H]2C2=CC[C@@H]4[C@@]5(C)C/C(=C/c6cccc(OC)c6OC)C(=O)C(C)(C)[C@@H]5CC[C@@]4(C)[C@]2(C)CC3)CC1
- growth (NCI-H23 lung): 42.9%
- growth (NCI-H226 lung): 46.2%
- growth (NCI-H322M lung): 83.7%
- growth (HOP-62 NSCLC): 57.7%
- growth (NCI-H460 lung): 20.1%
- growth (HOP-92 NSCLC): 46.9%
- growth (NCI-H522 lung): 52.9%
- growth (A549/ATCC NSCLC): 36.1%
- growth (786-0 renal): 49.7%

Structure (SMILES): c1csc(-c2nc(-c3cc4ccccc4c(N4CCOCC4)n3)cs2)c1
- growth (NCI-H23 lung): 87.8%
- growth (NCI-H226 lung): 107%
- growth (NCI-H322M lung): 94.1%
- growth (HOP-62 NSCLC): 97.6%
- growth (NCI-H460 lung): 100%
- growth (HOP-92 NSCLC): 116%
- growth (NCI-H522 lung): 93.8%
- growth (A549/ATCC NSCLC): 95.6%
- growth (786-0 renal): 96.9%

Structure (SMILES): CCCCN1CCCCn2c1nc1c2c(=O)n(C)c(=O)n1C
- growth (NCI-H23 lung): 108%
- growth (NCI-H226 lung): 104%
- growth (NCI-H322M lung): 110%
- growth (HOP-62 NSCLC): 103%
- growth (NCI-H460 lung): 101%
- growth (HOP-92 NSCLC): 95.7%
- growth (NCI-H522 lung): 90.1%
- growth (A549/ATCC NSCLC): 89%
- growth (786-0 renal): 100%
